Assay [1] in a line: AP1 Signaling Pathway (AID 357).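 Also: ME-180 reporter cells stimulated with EGF at its EC50 level; % is scaled to controls: 0 for no effect and ±100 for the full control effect.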 An outline of the steps: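 Modulation of EGF-driven AP-1 transcription was assessed with a beta-lactamase reporter in ME-180 cells. Compound and EC50 EGF were co-incubated 5 hours at 37 °C before 2.5-hour CCF4 loading at room temperature and dual-emission reading.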
Assay [2] concerns the target Cytochrome P450 1A2 (Homo sapiens) (UniProt P05177). The assay is described as follows: p450-cyp1a2 (AID 410; calls by dose curve; also: potency is read from the fitted curve at half-maximal effect;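 as to activity change, negative = inhibition: -100% = full effect of reference inhibitor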). In outline:
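Luminescent readout of luciferin formed from Luciferin-ME by human CYP1A2; data normalized against complete inhibition by 57 uM furafylline. Enzyme 20nM, substrate 100uM at Km, 100mM KPO4 buffer, 60 min reaction at room temperature.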

A short description of assay [3]: Stat Signaling Pathway (AID 446).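 Also: ME-180 cervical cancer cells given 40 pM IL-6 alongside compound; SIE-controlled beta-lactamase reporter measured as 460/530 nm FRET emission ratio; % is scaled to controls: 0 for no effect and ±100 for the full control effect.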 In outline: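 Screening format detects activators and inhibitors alike: ME-180 SIE-bla cells stimulated at 40 pM IL-6 for 5 hrs with compound, then dual-emission beta-lactamase read at 405 nm excitation.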
The target of assay [4] is Glucocorticoid receptor (Homo sapiens) (UniProt P04150). The assay is described as follows: GR-GFP Redistribution (AID 450;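 active = compounds whose dose series gives a full or clear partial fitted curve of increased nuclear translocation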; also: potency is read from the fitted curve at half-maximal effect). The note with it: U2OS GR-GFP nuclear translocation, laser cytometry, 2 h.
The target is the same in assay [5]. The experiment in a line: GR-EFC Redistribution (AID 451; calls by dose curve; also: potency is read from the fitted curve at half-maximal effect). To be noted: CHO-K1 GR-EFC translocation, beta-gal luminescence, 2 h. An outline of the steps:
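CHO-K1 cells stably expressing nuclear-localized β-gal enzyme acceptor and GR fused C-terminally to the enzyme donor fragment; ligand-driven nuclear translocation restores β-gal by complementation. Compounds titrated up to 46 uM final, 2 h at 37 °C; luminescence read.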

Assay [6] addresses Mitogen-activated protein kinase 10 (Mus musculus) (UniProt Q61831). The experiment in a line: JNK3 AlphaScreen Assay (AID 530).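 Also: kinase came from lysate of stimulated human HepG2 cells; signal reports phosphorylation of biotinylated GST-cJun 1-79 at Ser73 with 10 µM ATP; % is scaled to controls: 0 for no effect and ±100 for the full control effect.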 An outline of the steps:
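Inhibitors reduce antibody binding to phosphorylated biotin-cJun, lowering AlphaScreen luminescence. Lysates from HepG2 cells pre-activated by IL-1beta plus TNF-alpha supplied JNK3; compounds were titrated.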

In assay [7] the target is 3',5'-cyclic-AMP phosphodiesterase 4B (Homo sapiens) (UniProt Q07343). The experiment in a line: qHTS Assay for Inhibitors of PDE-IV (AID 607; active = well fitted activation curve with a large enough effect in the main read-out, with a control signal flat, not every such curve was filed as active; also: % of control where 0% means no effect). An outline of the steps:
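The readout is membrane depolarisation from a cAMP-sensing CNG channel, detected with a potential dye at ex 535/em 590. Cells were HEK293-derived (endogenous PDE-IV) at 1000 cells/well, titrated up to 22.9 uM final.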

Assay [8] is described as follows: qHTS Assay for Lipid Storage Modulators (AID 1519; calls by dose curve). To be noted: Drosophila S3 cells, BODIPY lipid droplet/cell ratio, laser cytometry, cells loaded with oleic acid; for activity change, negative = inhibition: at 25.7 µM (top of the series). An outline of the steps: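 Cells seeded at 5,000 per well were treated with compounds over a concentration series and loaded with oleic acid (400 uM, as added). Lipid droplet fluorescence (488 nm excitation, 500-530 nm channel) was read by laser-scanning cytometry and normalized to 20 uM Triacsin C.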

The target in assay [9] is Luciferin 4-monooxygenase (Photinus pyralis) (UniProt P08659). The assay is described as follows: Biochemical firefly luciferase enzyme assay for NPC (AID 624030; active = well fitted curve in the direction sought with a large enough effect; an effect the other way counts as inactive or inconclusive;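 also: purified P. pyralis luciferase at 10 nM with luciferin and ATP substrate; 0% = DMSO and -100% = full luciferase inhibition by PTC124 control; nearly all actives have a fitted effect of over 70% in size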). An outline of the steps:
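Counter-screen for direct inhibition of the luciferase enzyme by approved-drug library compounds, run at 10 nM enzyme in 50 mM Tris acetate (final). Luminescence was read within 5 min of enzyme-buffer addition and normalized to PTC124 versus DMSO (0%).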

Assay [10] can be described thus: S16 Schwann cell viability assay (CellTiter-Glo assay) (AID 624031; active = well fitted curve in the direction sought with a large enough effect; an effect the other way counts as inactive or inconclusive;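 also: cellular ATP luminescence as a viability measure; plate controls were DMSO-treated cells for no effect and cell-free wells for full effect; nearly all actives have a fitted effect of over 70% in size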). An outline of the steps:
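Native S16 Schwann cells (rat), serum-containing medium, overnight attachment then 24 h drug exposure at 37 °C/5% CO2. CellTiter-Glo ATP signal; normalized to cell-free and vehicle wells.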
A general note: Cellular ATP, detected with luciferase, serves as a proxy for viable cell number.

A short description of assay [11]: qHTS profiling for inhibitors of Plasmodium falciparum proliferation (AID 504749; active = well fitted curve in the direction sought with a large enough effect; an effect the other way counts as inactive or inconclusive;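 also: 0% = DMSO vehicle and full inhibition = artemisinin control; nearly all actives have a fitted effect of over 60% in size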). To be noted: P. falciparum in erythrocytes, SYBR Green DNA, 72 h, at 12.8 µM (top of the series). In outline:
(§1)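 Parasite proliferation within erythrocytes, 72 h exposure. Endpoint: SYBR Green I fluorescence after overnight lysis at room temperature. Controls: 0.29 uM artemisinin, DMSO.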

A further assay relates to C2A. Described as above. To be noted: P. falciparum in erythrocytes, SYBR Green DNA, 72 h; series mostly up to 12.8 µM. An outline of the steps: as §1
A further assay concerns CP191. The assay is described as above. The note with it: P. falciparum in erythrocytes, SYBR Green DNA, 72 h; series mostly up to 12.8 µM. In outline: as §1
Another assay relates to CP256. The description is as above. To be noted: P. falciparum in erythrocytes, SYBR Green DNA, 72 h; series mostly up to 12.8 µM. In outline: as §1
The next assay has as its system CP262. Described as above. The note with it: P. falciparum in erythrocytes, SYBR Green DNA, 72 h; series mostly up to 12.8 µM. An outline of the steps:
as §1

A further assay has as its system CP268. Described as above. To be noted: P. falciparum in erythrocytes, SYBR Green DNA, 72 h; series mostly up to 12.8 µM. An outline of the steps: as §1
Another assay has as its system JCK. The description is as above. To be noted: P. falciparum in erythrocytes, SYBR Green DNA, 72 h; series mostly up to 12.8 µM. An outline of the steps: as §1
A further assay has as its system SC27B. The description is as above. The note with it: P. falciparum in erythrocytes, SYBR Green DNA, 72 h; series mostly up to 12.8 µM. An outline of the steps:
as §1

Assay [12] can be described thus: NFAT Signaling Pathway (AID 444).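 Also: carbachol stimulus at about its EC50 of 1 µM final; % is scaled to controls: 0 for no effect and ±100 for the full control effect.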 To be noted: Jurkat NFAT-bla M1, carbachol, beta-lactamase ratio, 5 h; at 17.2 µM (top of the series) unless noted. In outline: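 Jurkat cells carrying an NFAT-driven β-lactamase reporter and co-transfected muscarinic M1 receptor were treated with compound plus carbachol (1 uM final, an EC50 level) for 5 h at 37 °C. CCF4 loading followed for 1 h at RT; 460/530 nm ratio gave %activity.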

In assay [13] the target is Ubiquitin carboxyl-terminal hydrolase 1 (Homo sapiens) (UniProt O94782). The experiment in a line: Inhibitors of USP1/UAF1: Pilot qHTS (AID 504865; active = well fitted curve in the direction sought with a large enough effect; an effect the other way counts as inactive or inconclusive;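 also: rhodamine fluorescence freed from ubiquitin-rhodamine substrate followed over time; top concentration of the series differs between compounds; % is scaled to controls: 0 for no effect and ±100 for the full control effect; nearly all actives have a fitted effect of over 35% in size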). An outline of the steps:
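1nM USP1/UAF1 + cpd, 15 min RT; start w/ Ub-Rho 150nM final; kinetic FL 480/540 nm, 6 reads q60 s. Buffer 50mM HEPES pH 7.8, 0.5mM EDTA, 1mM TCEP, 0.01% Tween-20, 0.1 mg/ml BSA.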
A general note: In qHTS, concentration-response curves come from the screen itself.

Where [14] appears, read: measured here: cell count channel max response.
Setting [15] is: measured here: lipid channel max response.

Results filed as inconclusive are left out. Active and inactive are the calls of the source. Unless noted, calls follow the shape of the dose curve; as a rule, active = well fitted curve in either direction with a large enough effect (not every such curve was filed as active); inconclusive = small, poorly fitted or top-dose-only effect, or another doubt; inactive = flat fitted curve, though single readings scatter.

Sequence of Ubiquitin carboxyl-terminal hydrolase 1 (Homo sapiens) (O94782 whole entry, looked up): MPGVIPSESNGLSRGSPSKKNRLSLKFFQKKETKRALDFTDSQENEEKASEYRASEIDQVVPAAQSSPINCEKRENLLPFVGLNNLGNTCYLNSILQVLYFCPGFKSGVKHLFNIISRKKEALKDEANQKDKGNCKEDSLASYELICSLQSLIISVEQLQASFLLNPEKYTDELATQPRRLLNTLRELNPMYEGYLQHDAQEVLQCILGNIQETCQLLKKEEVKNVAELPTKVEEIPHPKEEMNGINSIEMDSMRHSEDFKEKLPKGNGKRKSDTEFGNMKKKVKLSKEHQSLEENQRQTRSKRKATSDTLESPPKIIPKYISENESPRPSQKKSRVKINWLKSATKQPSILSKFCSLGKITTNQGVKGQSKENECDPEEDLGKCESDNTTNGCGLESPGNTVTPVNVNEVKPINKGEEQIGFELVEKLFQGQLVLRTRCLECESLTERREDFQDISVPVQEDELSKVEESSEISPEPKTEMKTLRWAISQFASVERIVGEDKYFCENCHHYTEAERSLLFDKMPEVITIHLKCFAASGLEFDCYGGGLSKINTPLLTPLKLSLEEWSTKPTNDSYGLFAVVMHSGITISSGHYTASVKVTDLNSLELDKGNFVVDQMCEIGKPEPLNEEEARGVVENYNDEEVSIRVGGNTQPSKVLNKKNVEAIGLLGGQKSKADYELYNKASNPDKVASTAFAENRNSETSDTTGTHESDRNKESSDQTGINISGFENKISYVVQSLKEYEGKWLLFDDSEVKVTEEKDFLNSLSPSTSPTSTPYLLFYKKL
Sequence of Cytochrome P450 1A2 (Homo sapiens) (P05177 whole entry, looked up): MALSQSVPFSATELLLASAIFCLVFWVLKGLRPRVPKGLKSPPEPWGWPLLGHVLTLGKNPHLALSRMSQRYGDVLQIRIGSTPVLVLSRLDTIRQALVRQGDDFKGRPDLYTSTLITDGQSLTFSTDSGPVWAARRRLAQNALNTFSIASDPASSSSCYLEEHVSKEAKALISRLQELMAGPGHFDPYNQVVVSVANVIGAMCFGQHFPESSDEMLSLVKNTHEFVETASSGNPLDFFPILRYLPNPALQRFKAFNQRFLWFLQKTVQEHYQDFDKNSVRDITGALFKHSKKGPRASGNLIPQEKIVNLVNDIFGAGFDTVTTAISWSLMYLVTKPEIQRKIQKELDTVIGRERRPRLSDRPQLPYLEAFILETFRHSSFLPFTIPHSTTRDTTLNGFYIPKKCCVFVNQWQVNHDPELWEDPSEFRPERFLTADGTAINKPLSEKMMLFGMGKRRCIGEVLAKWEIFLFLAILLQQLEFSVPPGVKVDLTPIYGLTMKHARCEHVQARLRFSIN
Sequence of 3',5'-cyclic-AMP phosphodiesterase 4B (Homo sapiens) (Q07343 whole entry, looked up): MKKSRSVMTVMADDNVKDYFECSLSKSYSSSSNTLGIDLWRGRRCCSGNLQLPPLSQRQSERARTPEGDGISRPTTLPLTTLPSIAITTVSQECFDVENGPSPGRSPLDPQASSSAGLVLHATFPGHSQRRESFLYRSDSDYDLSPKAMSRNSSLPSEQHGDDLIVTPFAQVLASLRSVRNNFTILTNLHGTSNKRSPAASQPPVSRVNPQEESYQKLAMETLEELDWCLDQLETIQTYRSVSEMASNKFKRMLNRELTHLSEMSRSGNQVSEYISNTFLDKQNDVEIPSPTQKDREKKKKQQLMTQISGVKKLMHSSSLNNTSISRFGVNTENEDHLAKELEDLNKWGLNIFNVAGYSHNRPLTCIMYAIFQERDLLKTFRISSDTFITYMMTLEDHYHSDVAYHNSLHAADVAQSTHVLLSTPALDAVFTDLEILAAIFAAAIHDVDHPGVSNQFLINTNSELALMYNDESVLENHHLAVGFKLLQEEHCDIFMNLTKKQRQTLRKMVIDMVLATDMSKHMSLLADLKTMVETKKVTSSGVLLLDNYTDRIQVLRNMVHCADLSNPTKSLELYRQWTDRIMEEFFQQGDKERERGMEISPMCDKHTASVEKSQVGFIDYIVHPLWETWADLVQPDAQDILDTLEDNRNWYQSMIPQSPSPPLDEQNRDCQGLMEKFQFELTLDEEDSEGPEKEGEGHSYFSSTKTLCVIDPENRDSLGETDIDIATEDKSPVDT
Sequence of Glucocorticoid receptor (Homo sapiens) (P04150 whole entry, looked up): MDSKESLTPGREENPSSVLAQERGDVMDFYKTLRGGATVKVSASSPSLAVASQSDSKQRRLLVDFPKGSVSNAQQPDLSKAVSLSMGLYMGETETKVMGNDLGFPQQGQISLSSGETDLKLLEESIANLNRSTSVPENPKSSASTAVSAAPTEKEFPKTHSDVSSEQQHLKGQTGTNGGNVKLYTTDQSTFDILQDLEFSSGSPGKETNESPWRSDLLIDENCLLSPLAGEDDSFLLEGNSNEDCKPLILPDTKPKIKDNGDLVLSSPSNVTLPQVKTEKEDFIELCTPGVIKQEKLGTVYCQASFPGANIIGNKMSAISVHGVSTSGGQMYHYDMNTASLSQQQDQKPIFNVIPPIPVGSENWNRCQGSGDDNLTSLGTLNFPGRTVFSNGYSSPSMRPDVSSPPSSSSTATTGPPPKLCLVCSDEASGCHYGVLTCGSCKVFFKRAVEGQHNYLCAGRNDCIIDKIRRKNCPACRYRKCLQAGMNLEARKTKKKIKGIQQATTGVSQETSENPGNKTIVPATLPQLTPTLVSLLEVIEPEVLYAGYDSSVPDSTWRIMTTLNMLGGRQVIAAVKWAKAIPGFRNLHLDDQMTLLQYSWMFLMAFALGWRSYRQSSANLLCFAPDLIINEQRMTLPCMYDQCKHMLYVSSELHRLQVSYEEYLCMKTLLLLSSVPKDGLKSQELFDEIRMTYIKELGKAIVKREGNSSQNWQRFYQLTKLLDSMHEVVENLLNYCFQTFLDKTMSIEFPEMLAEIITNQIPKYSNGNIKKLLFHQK
Sequence of Luciferin 4-monooxygenase (Photinus pyralis) (P08659 whole entry, looked up): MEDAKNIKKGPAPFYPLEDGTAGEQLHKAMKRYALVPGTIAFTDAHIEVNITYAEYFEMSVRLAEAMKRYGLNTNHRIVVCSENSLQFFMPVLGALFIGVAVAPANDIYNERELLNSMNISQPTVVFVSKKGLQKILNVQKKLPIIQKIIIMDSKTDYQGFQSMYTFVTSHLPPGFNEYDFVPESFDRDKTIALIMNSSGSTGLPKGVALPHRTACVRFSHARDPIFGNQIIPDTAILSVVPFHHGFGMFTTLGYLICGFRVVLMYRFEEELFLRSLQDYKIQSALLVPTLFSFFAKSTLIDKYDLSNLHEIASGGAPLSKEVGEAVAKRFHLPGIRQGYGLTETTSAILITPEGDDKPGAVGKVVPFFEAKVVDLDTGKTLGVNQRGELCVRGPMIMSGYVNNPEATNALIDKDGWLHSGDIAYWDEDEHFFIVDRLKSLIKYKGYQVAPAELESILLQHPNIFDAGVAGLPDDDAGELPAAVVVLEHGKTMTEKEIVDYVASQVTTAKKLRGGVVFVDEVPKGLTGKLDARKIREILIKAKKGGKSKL

On to `NCc1ccccc1CC(=O)N[C@@H]1C(=O)N2C(C(=O)O)=C(CSc3nnnn3CC(=O)O)CS[C@@H]12`, for which the molecule was classed as inactive in [1], in [3], in assay [7] and in [10]. The Potency entry (in assay [2]; in assay [6]; in [9]; in the assay on C2A; in the assay with CP191; with CP256) was “inactive” in each case. Moreover, the Potency entry in the assay on CP262, in the assay with CP268, in the assay with JCK and in the assay with SC27B was “inactive” in each case. Besides, the Potency in assay [4] and in [5] was > 20.6 µM (inactive) throughout. For the same molecule, the activity change, negative = inhibition in assay [8] was -0.0833% (inactive). The max response in assay [8] (setting [14]) was -14.4%; in assay [8] (setting [15]) it was -13.9%. Further, the activity, negative = inhibition in [11] (parasite line A) was 1.91% (inactive); in assay [11] (parasite line B) it was -4.65% (inactive).
For the molecule `Nc1ccn([C@@H]2CC[C@H](CO)O2)c(=O)n1`, the molecule was classed as inactive in assay [1] and in assay [7]. Moreover, the Potency result in assay [2] and in assay [6] was “inactive” each time. The activity change, negative = inhibition is -7.49% (inactive) in assay [12] and -3.47% (inactive) in [8]. For the same molecule, the max response in assay [8] (setting [14]) was -4.3%; in assay [8] (setting [15]) it was -6.51%.
Regarding `C[C@@]12C=CC(=O)C=C1CC[C@@H]1[C@@H]2[C@H](O)C[C@]2(C)[C@@H]1CC[C@]2(O)C(=O)CO`, the call in assay [1], in assay [3] and in [7] was inactive. Further, the Potency entry in assay [2] and in [13] was “inactive” in each case. For the same molecule, the activity change, negative = inhibition is -7.95% (inactive) in assay [12] and -5.21% (inactive) in assay [8]. Besides, the max response was 2.46% in assay [8] (setting [14]) and -3.94% in assay [8] (setting [15]).
Turning to `C#C[C@@]1(O)CC[C@@H]2[C@@H]3CCC4=CC(=O)CC[C@@H]4[C@H]3CC[C@]21C`, the molecule was classed as inactive in assay [1] and in assay [3]. Moreover, the Potency entry in [2], in assay [6] and in assay [13] was “inactive” in each case. The figures for the activity change, negative = inhibition in assay [12] and in assay [8] were -7.42% (inactive) and -2.83% (inactive), respectively. Also, the values for the max response in assay [8] (setting [14]) and in assay [8] (setting [15]) were -8.09% and -9.96%, respectively.
With `CCOC(=O)C1=C(C)NC(C)=C(C(=O)OC)[C@@H]1c1cccc([N+](=O)[O-])c1`, the call in assay [1], in assay [3] and in assay [7] was inactive. Further, the Potency in [2] was 15.8 µM (active). In addition, the values for the activity change, negative = inhibition in [12] and in assay [8] were -23.9% (inactive) and 0.673% (inactive), respectively. Besides, the Potency entry in assay [6] and in assay [13] was “inactive” throughout. Besides, the max response in [8] (setting [14]) is -15%; in assay [8] (setting [15]), -22.2%.
Take `CC(C)(CO)[C@H](O)C(=O)NCCCO`: the result in assay [1], in assay [3] and in assay [7] was inactive. For the same molecule, the Potency entry in assay [2], in [6] and in assay [13] was “inactive” in each case. In addition, the activity change, negative = inhibition in assay [12] was 9.07% (inactive); in assay [8], -3.05% (inactive). Besides, the figures for the max response in assay [8] (setting [14]) and in [8] (setting [15]) were -6.65% and -8.62%, respectively.
With `CC(C)CC(=O)N[C@H](C(=O)N[C@H](C(=O)N[C@@H](CC(C)C)[C@H](O)CC(=O)N[C@@H](C)C(=O)N[C@@H](CC(C)C)[C@H](O)CC(=O)O)C(C)C)C(C)C`, the molecule was called inactive in [1], in [3] and in assay [7]. Moreover, the Potency result in assay [2], in assay [6] and in assay [13] was “inactive” throughout. In addition, the values for the activity change, negative = inhibition in assay [12] and in assay [8] were -1.98% (inactive) and 1.03% (inactive), respectively. For the same molecule, the max response came out at 20.1% in [8] (setting [14]) and 8.75% in assay [8] (setting [15]).
Consider `CC(=O)N(C[C@@H](O)CO)c1c(I)c(C(=O)NC[C@@H](O)CO)c(I)c(C(=O)NC[C@@H](O)CO)c1I`, for which the molecule was called inactive in [1], in [3] and in [7]. Also, the Potency result in assay [2], in [6] and in assay [13] was “inactive” throughout. Moreover, the figures for the activity change, negative = inhibition in assay [12] and in [8] were -8.29% (inactive) and -2.6% (inactive), respectively. In addition, the values for the max response in assay [8] (setting [14]) and in assay [8] (setting [15]) were -16.6% and -19.4%, respectively.

These data come from PubChem BioAssay (NCATS).
